Screening results deposited in PubChem by several laboratories.
CYP2C9 inhib: blocks human cytochrome P450 2C9. hit rate 20% among 96,000. CYP2C9 Supersomes, luciferin-H conversion, luminescence. inhibition, % at 5 µM. P11712;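 active = blocking of liver enzyme CYP2C9 beyond about 50% at 5 µM, limit read from the data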
CYP2C19 act: increases human CYP2C19 enzyme activity. P33261. recombinant CYP2C19, luciferin-H EGE luminescence; stronger effect = higher value; 0 = fully inhibited enzyme, 1 = untreated enzyme. activation factor at 5 µM. 96,000 tested, under 10 active. AID 1025;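 active = activation factor of at least 2 at 5 µM in the primary screen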;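 note: 0 = wells with 2.5 mM tranylcypromine and 1 = vehicle-only wells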
Target sequence (P33261 whole entry, looked up): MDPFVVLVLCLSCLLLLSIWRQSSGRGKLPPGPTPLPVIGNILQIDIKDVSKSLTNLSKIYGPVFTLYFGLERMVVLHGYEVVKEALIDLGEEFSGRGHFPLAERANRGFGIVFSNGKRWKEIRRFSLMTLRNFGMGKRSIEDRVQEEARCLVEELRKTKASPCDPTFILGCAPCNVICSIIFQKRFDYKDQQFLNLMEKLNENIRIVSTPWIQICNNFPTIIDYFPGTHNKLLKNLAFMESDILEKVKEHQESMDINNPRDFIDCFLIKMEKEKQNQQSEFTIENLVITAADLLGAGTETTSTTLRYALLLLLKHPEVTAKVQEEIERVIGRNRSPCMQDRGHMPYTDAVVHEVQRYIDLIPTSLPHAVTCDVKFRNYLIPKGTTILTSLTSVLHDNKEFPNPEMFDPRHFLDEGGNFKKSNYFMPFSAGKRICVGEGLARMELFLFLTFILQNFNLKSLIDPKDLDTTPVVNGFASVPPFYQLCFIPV
PostGolgi yeast: growth inhibition of a yeast mutant, post-Golgi transport screen; post-Golgi transport phenotypic cell assay; inhibition, % at 10 µM; hit rate 0.9% among 98,000; AID 739;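 note: yeast cells grown in 1536-well plates; yeast grown about 18 h at 30C before absorbance read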
CYP2C9 activ: increases human cytochrome P450 2C9 activity. hit rate 1.4% among 96,000. activation factor at 5 µM. recombinant CYP2C9, luciferin-H conversion, luminescence; stronger effect = higher value; factor 1 = untreated enzyme, 0 = blocked;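 active = activation factor of 2 or more for CYP2C9 at a 5 µM dose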;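 note: 0 = sulfaphenazole-blocked wells and 1 = vehicle-only wells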
PostGolgi ctrl: growth of the yeast control strain, post-Golgi counter-screen; efflux-deficient yeast background strain, growth absorbance A615, 16 h; inhibition, % at 10 µM; hit rate 5% among 98,000
CYP2C19 inh: blocks human cytochrome P450 2C19; P33261; CYP2C19 Supersomes, luciferin-H EGE luminescence, 30 min; inhibition, % at 5 µM; hit rate 21% among 96,000; AID 778;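 active = CYP2C19 inhibition above a set limit at 5 µM in the primary screen, cut at about 50% in these data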;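 note: plate controls were negative control wells for no effect and 2.5 mM tranylcypromine positive control for full effect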
The depositor's hits bear a star. A selection: hits, their analogues and other compounds. The true share with any hit is near 32%. Cut-off read from the data, not from the text of the source, unless noted: active = inhibition above about 30%; inactive = the rest.

SMILES	CYP2C9 inhib	CYP2C19 act	PostGolgi yeast	CYP2C9 activ	PostGolgi ctrl	CYP2C19 inh
O=C(COC(=O)[C@H](Cc1c[nH]c2ccccc12)NC(=O)c1ccc(Cl)cc1)Nc1ccc2c(c1)OCO2	98*	0.5	-6	0	0	47
O=C(CN(c1ccc(F)cc1)S(=O)(=O)c1ccc2c(c1)OCCO2)Nc1ccccc1	65*	0.7	33*	0.4	7	29
Cc1cccc(NC(=O)c2sc(Cl)nc2-c2ccccc2)c1	54*	0.1	22	0.5	-4	91*
CCOC(=O)c1ccc(N(CC(=O)NC2CCCC2)C(=O)CNC(=O)c2ccco2)cc1	41	0.7	-7	0.6	10	26
Cc1ccc(C)c(N2CCN(C(=O)CN(C)S(=O)(=O)c3ccc4c(c3)CCC(=O)N4)CC2)c1	82*	0.5	11	0.2	1	51*
O=C(O)c1ccccc1SCc1ccc2c(c1)OCO2	8	0.9	-1	0.9	-5	7
Cc1cc(N2C(=O)CC(N3CCN(c4ccc(C(=O)c5cccs5)cc4)CC3)C2=O)no1 (configuration not stated)	59*	0.8	-9	0.4	0	25
COC(=O)c1nc2nc(C)cc(=O)n2[nH]1	4	1	-4	1	12	0
Cc1ccc(S(=O)(=O)N2CCN(C)CC2)c(C)c1	-48	0.6	-3	1.5	2	36
COC(=O)c1[nH]c2cc(OC)ccc2c1NC(=O)CCN1CCSCC1	45	0.8	-19	0.6	6	17
CC(=O)Nc1cc(C(N)=O)c(Cl)cc1Cl	-16	1.1	3	1.2	13	-12
O=C(NCC(=O)N(Cc1ccccc1)C(C(=O)NCC1CCCO1)c1ccccc1)c1cccs1 (configuration not stated)	16	0.9	-7	0.8	6	6
Cc1cccc(-n2c(SCC(=O)Nc3ccc4c(c3)OCO4)nnc2-c2ccoc2C)c1	8	1	-3	0.9	2	1
Cc1ccc(S(=O)(=O)NC(CC(=O)NCC2CCCO2)c2ccco2)cc1 (configuration not stated)	-8	1	-6	1.1	9	0
O=C(OCCN=C1NS(=O)(=O)c2ccccc21)c1cccnc1	16	0.9	-13	0.8	19	12
O=C(Nc1ccccc1N1CCN(C(=O)c2ccc(Cl)cc2)CC1)c1ccc2c(c1)OCO2	84*	0.1	-5	0.2	20	90*
CCOC(=O)c1sc(=S)n(-c2ccccc2OC)c1N	56*	0.8	5	0.4	5	24
O=S(=O)(c1ccccc1)N(Cc1nc(-c2ccccc2)no1)C1CCCCC1	93*	0.5	-4	0.1	16	50*
O=C1CSC(=Nc2cc(Cl)ccc2Cl)N1	72*	0.9	0	0.3	14	13
Cn1c2ccccc2c2ncn(Cc3ccco3)c(=O)c21	60*	0.3	-2	0.4	10	69*
Cc1ccccc1OCC(O)Cn1c(NCc2ccco2)nc2c1c(=O)[nH]c(=O)n2C (configuration not stated)	17	0.7	-6	0.8	5	26
CCOC(=O)C1CCN(c2c(NCc3ccc(C(=O)NCCOC)cc3)c(=O)c2=O)CC1	0	1.1	5	1	-4	-12
COc1ccc(NC(=O)C2CCN(S(=O)(=O)c3c(C)noc3C)CC2)cc1Cl	68*	0.2	5	0.3	17	78*
CC(OC(=O)c1nsc(Cl)c1Cl)C(=O)NCc1ccc2c(c1)OCO2 (configuration not stated)	92*	0.7	-1	0.1	-4	31
CC(C)Cn1c(SCC(=O)NC(=O)NC2CCCC2)nc2ccccc21	43	0.6	-12	0.6	11	42
SMILES	CYP2C9 inhib	CYP2C19 act	PostGolgi yeast	CYP2C9 activ	PostGolgi ctrl	CYP2C19 inh
O=C(O)CN1C(=O)SC(Nc2ccccc2C(=O)O)C1=O (configuration not stated)	-9	1	1	1.1	14	1
CCN(CCCNC(=O)CCNC(=O)Cn1ccc2ccccc2c1=O)c1ccccc1	77*	0.3	-3	0.2	6	68*
COC(=O)/C(=C1/Oc2cc3c(cc2S1)OCO3)C(F)(F)F	-7	1	-6	1.1	5	-2
N#Cc1ccc(-c2ccco2)nc1SCc1ccccc1	21	1	-3	0.8	11	-1
CCn1c(C)[n+](CC(O)COCC2CC=CCC2)c2ccccc21 (configuration not stated)	-4	1.1	-4	1	3	-13
COc1ccc(C(=O)Nc2cc(C)c3c(=O)oc4ccccc4c3n2)cc1	5	1.1	0	0.9	19	-8
Cc1ccnc2nc(C(=O)N3CCN(S(=O)(=O)c4ccccc4)CC3)nn12	-19	1.1	-10	1.2	20	-6
CCNC(=O)CSc1nnc(-c2ccc(OC)cc2)n1CC(C)C	21	0.9	1	0.8	5	11
O=c1c2ccccc2c(-c2ccccc2)nn1-c1ccc(Cl)c(Cl)c1	20	0.6	9	0.8	26	43
Fc1ccc(Br)cc1C1C=C(c2ccc(Br)cc2)Nc2ncnn21 (configuration not stated)	56*	0.1	14	0.4	16	87*
COc1ccccc1S(=O)(=O)Nc1cccc(-c2nnc3n2CCCCC3)c1	12	0.9	-4	0.9	5	8
O=C(CS(=O)(=O)c1ccccc1)c1ccc2c(c1)OCCO2	-84	0.3	4	1.8	23	70*
Cc1ccc(-n2cnnn2)c(S(=O)(=O)N2CCOCC2)c1	-14	0.9	-2	1.1	-1	8
CSc1cccc(NC(=O)C(C)NS(=O)(=O)c2ccc(F)cc2)c1 (configuration not stated)	-1	0.4	0	1	2	62*
CC(C)Cc1ccc(S(=O)(=O)N2CCCC2)cc1	78*	0.1	-2	0.2	11	91*
OCc1nc2ccccc2n1C/C=C/c1ccccc1	60*	0.1	1	0.4	2	92*
CCCn1c(=O)c(C(=O)c2ccccc2)nc2ccccc21	-39	0.7	-7	1.4	-10	26
Cc1ccc(NC(=S)NNc2ncc(C(F)(F)F)cc2Cl)c(C)c1	-58	0.3	-4	1.6	-10	67*
Cc1nnc(SCC(=O)Nc2ccc3c(c2)OCO3)o1	-10	1	6	1.1	-2	1
